Our source for the survival values is PubChem BioAssay AID463173 (ICCB-Longwood Screening Facility, Harvard Medical School, 2010).

Out of some 52,000 compounds screened, about 1,700 (3.3%) were called active. What follows is part of a selection rich in actives, with near analogues and random picks from the rest. Values without a mark were called inactive. Rule as the data show it: active = survival mostly below about 52% (no sharp cut-off); inactive = mostly above about 56%.

In the assay the test system is Wild type. As to the kind of experiment: growth inhibition of S. aureus wild type versus tarO mutant, primary screen, teichoic acid synthesis inhibitors, RN4220, OD600 (AID 463173). The conditions noted are these: S. aureus RN4220 wild type/DeltatarO growth, OD600, 18 h, stronger effect = lower value, screened at 18.75 µg/mL (by protocol).
As for `CNC(=S)N(Cc1cccnc1)Cc1cc2cc(OC)ccc2[nH]c1=O`, the survival was 112%.

As for `O=C(Cn1cnc2nc3c(cc2c1=O)CCCC3)N1CCN(c2ccccc2)CC1`, the survival is 69%.

With `Cc1cccc(NC(=O)CSc2nc3c([nH]c4ccccc43)c(=O)n2-c2ccc(F)cc2)c1C`, the survival is 22%.

For `O=C(CN1CCCN(Cc2ccccc2Cl)S1(=O)=O)NCc1ccccc1`, the survival was 78%.

Take `Cc1ccc(C)c(N2CCN(C(=O)Cn3cnc4nc5c(cc4c3=O)CCCC5)CC2)c1`: the survival was 76%.

As for `Cc1ccc(C(=O)CSc2nc3cc(C(=O)NC4CCCC4)ccc3c(=O)n2CC2CCCO2)cc1` (stereo not drawn), the survival is 75%.

As for `O=C(Nc1cccc(C(=O)N2CCCCC2)c1)c1nsc2ccccc12`, the survival is 65%.

For the compound `CCN(CC)CCCNC(=O)CCCn1ncn2c(cc3occc32)c1=O`, the survival was 85%.

Regarding `CCCCNC(=O)CSC1=Nc2ccccc2C2=NC(CCC(=O)NCc3ccccc3OC)C(=O)N12` (stereo not drawn), the survival is -2% (active).

In the case of `CCc1cccc(-n2nnc(-c3nsc(NC(=O)c4ccc(C)cc4)n3)c2C)c1`, the survival was 53%.

`Cc1cccc(CNC(=O)Cn2ccc3cc(S(=O)(=O)N4CCCC4)ccc32)c1`: the survival is 69%.

For the compound `COc1ccc(CC(=O)NCCc2csc3nc(-c4ccccc4F)nn23)cc1`, the survival was 55%.

With `Cc1ccccc1Cn1c(CN2CCC(C(=O)NCc3ccc(Cl)cc3)CC2)cc2ccccc21`, the survival was 60%.

With `O=C(c1ccco1)c1cn(CCOc2ccc(Cl)cc2)c2ccccc12`, the survival was 68%.

Consider `COC(=O)c1sc2nc(C)cc(C)c2c1N`, for which the survival is 103%.

As to `COc1ccc(CNCCC(c2ccc3c(c2)OCO3)c2ccccc2OC)cc1` (stereo not drawn), the survival was 25%.

On to `CC(C)CN(CCNC(=O)c1cn(C)c2ccc(S(=O)(=O)N3CCOCC3)cc2c1=O)CC(C)C`, for which the survival is 82%.

Take `Cc1ccc(C(=O)c2oc3ccccc3c2NC(=O)c2nc(S(C)(=O)=O)ncc2Cl)cc1F`: the survival was 83%.

For `Cc1cn2c(=O)cc(COc3ccc(NC(=O)c4cccc(F)c4)cc3)nc2s1`, the survival is 122%.

On to `Cc1nc(-c2ccc(C)c(S(=O)(=O)N3CCC(C(=O)Nc4ccc(Cl)cc4)CC3)c2)no1`, for which the survival is 121%.

Consider `CCc1ccc(NC(=O)Cn2c(=O)n(CCCCC(=O)NCc3ccccc3Cl)c(=O)c3ccccc32)cc1`, for which the survival is 90%.

With `COc1ccc(C(=O)Nc2nc3ccccc3n2CCOc2ccc(Cl)cc2)cc1`, the survival is 4% (active).

Regarding `CC(C)(C)C(=O)NC1CCN(S(=O)(=O)c2ccccc2C(=O)O)CC1`, the survival is 105%.

As to `O=C(CN1C(=O)C2(SCC(=O)N2c2ccccc2)c2ccccc21)NCc1ccccc1Cl` (stereo not drawn), the survival is 97%.

For the compound `CCOc1ccc(-c2nnc(SCC(=O)c3ccc(F)cc3)n2-c2ccccc2)cc1`, the survival is 153%.

As to `CC1=C(C(=O)Nc2cccc(C(F)(F)F)c2)C2(CCN(C(C)C)CC2)OC1=O`, the survival is 91%.

`COc1ccc2c(C)cc(SCC(=O)Nc3nsc(-c4ccc(C(C)(C)C)cc4)n3)nc2c1`: the survival is 5% (active).

As for `O=C(NC1CCCCC1)c1cccnc1Nc1ccccc1F`, the survival is 113%.

As to `O=C(CC(c1cccs1)N1Cc2ccccc2C1=O)Nc1ccccc1F` (stereo not drawn), the survival was 73%.

In the case of `CCc1nnc(SC(CC)C(=O)NCCOC)c2cc3occc3n12` (stereo not drawn), the survival was 105%.

For `Cc1ccc(Nc2c(-c3cccc(Cl)c3)nc3cccc(C)n23)cc1`, the survival was 22%.

As to `CCn1c2ccccc2c2cc(NC(=O)COC)ccc21`, the survival is 108%.

As for `Cc1c(C(=O)Nc2ccc(-n3c(C)nc4ccccc4c3=O)cc2)cccc1[N+](=O)[O-]`, the survival is 80%.

For `COc1ccc(Nc2cc(C(=O)NCCCN(C)C3CCCCC3)c3ccccc3n2)c(OC)c1`, the survival is 92%.

On to `O=c1[nH]cc(COCC(F)(F)C(F)F)c(=O)[nH]1`, for which the survival is 111%.

Consider `CCOc1ccc(-c2c(C)nn3c(C)c(C(=O)NC(C)c4ccccc4)cnc23)cc1OCC` (stereo not drawn), for which the survival is 75%.

Consider `COc1ccccc1CN1CCNC(=O)C1=O`, for which the survival is 77%.

For `Cc1ccccc1Nc1c(-c2ccco2)nc2c(C)cccn12`, the survival is 1% (active).

With `CCC1Oc2ccccc2N(CC(=O)NCc2ccccc2)C1=O` (stereo not drawn), the survival is -3% (active).

As for `O=C(CSc1nc(-c2ccccc2)no1)N1CCN(c2ccc(F)cc2)CC1`, the survival was 91%.

With `Cc1ccc(F)cc1NC(=O)c1ccc(Cn2nc(N3CCN(c4ccccc4)CC3)ccc2=O)o1`, the survival is 127%.

Consider `O=C(Nc1c(Cl)cccc1Cl)c1cc(-c2cccc(O)c2)on1`, for which the survival is 5% (active).

On to `CCOc1ccccc1NC(=O)CSC1=Nc2ccccc2C2=NC(CC(=O)NC3CCCCC3)C(=O)N12` (stereo not drawn), for which the survival is 81%.

In the case of `Cc1ccc(NC(=O)CCC(=O)N2Cc3ccccc3Oc3ncccc32)cc1Cl`, the survival is 82%.

`Cc1ccc(C)c(CN2C(=O)c3ccccc3Sc3ccc(C(=O)NCc4ccco4)cc32)c1`: the survival was -1% (active).

For the compound `CC(=O)c1nn(-c2ccc(OC(F)(F)F)cc2)nc1Nc1ccc(C)cc1`, the survival is 96%.

For `Cc1ccc(C(=O)Nc2c(C)nc3ccccn3c2=O)cc1C`, the survival was 69%.

Consider `CCc1ccc(CNC(=O)c2ccc3c(c2)nc2n3CCC(C)C2)cc1` (stereo not drawn), for which the survival is 127%.

With `CC(=O)N1CCc2cc(Br)cc(S(=O)(=O)CCC(=O)N3CCN(c4cccc(C)c4C)CC3)c21`, the survival was 77%.

Consider `COc1ccc(C(=O)Oc2ccc(C(c3c(C)[nH][nH]c3=O)c3c(C)[nH][nH]c3=O)cc2OC)cc1`, for which the survival is 73%.

On to `COc1ccccc1C(=O)N1c2ccccc2C(C)(c2ccc(Cl)cc2)CC1(C)C` (stereo not drawn), for which the survival was 2% (active).

As to `CCc1cccc(NC(=O)CSc2ncc3c(n2)-c2ccccc2N(Cc2ccccc2C)S3(=O)=O)c1`, the survival was 0% (active).

Consider `COc1ccccc1N1CCN(C(=O)c2cc(-c3ccc(F)cc3)on2)CC1`, for which the survival was 73%.

For the compound `COc1cc(C(=O)Nc2ccc(OCc3cc(=O)n4ccc(C)cc4n3)cc2)cc(OC)c1OC`, the survival is 0% (active).

Take `COc1ccc(-c2onc(C)c2C)cc1S(=O)(=O)N1CCc2ccccc21`: the survival was 1% (active).

In the case of `CCCSc1nc2sc3c(c2c(=O)n1-c1ccccc1)CCC(C)C3` (stereo not drawn), the survival is 1% (active).

Turning to `CC(=O)N1CCc2c(sc3c2c(=O)n(-c2ccccc2C)c(=O)n3CC(=O)Nc2ccccc2)C1`, the survival is 69%.

For the compound `Cc1cccc(-c2noc(CN(C(=O)COc3ccc(Br)cc3C)C(C)C)n2)c1`, the survival was 30%.

Turning to `COc1ccccc1CNc1nccn(-c2ccc(F)cc2)c1=O`, the survival was 76%.

As for `COC(=O)c1sc(-c2ccccc2)cc1NC(=O)Nc1ccccc1Cl`, the survival is 5% (active).

On to `CCOc1ccc(CCNC(=O)c2csc3c2CCCCC3)cc1`, for which the survival is 81%.

As to `Cc1ccc(NC(=O)Cn2cc(C(=O)C3CCCCC3)c3ccccc32)cc1`, the survival was 87%.

In the case of `Cc1cc(C)cc(NC(=O)N2CCN(C(=O)c3nsc4ccccc34)CC2)c1`, the survival is 78%.

For the compound `CCCn1nc(NC(=O)c2cccc(Cl)c2)c2cc3cccc(C)c3nc21`, the survival was 87%.

Consider `COc1ccccc1CNC(=O)c1ccc2c(c1)N(Cc1cccc(C)c1)C(=O)c1ccccc1S2(=O)=O`, for which the survival is 90%.

Turning to `Cc1nn(CC(=O)NCCc2ccc(Cl)cc2)c(=O)c2cc3cc(F)ccc3n12`, the survival was 74%.

As for `CCCCc1nn2c(=O)cc(COC(=O)c3ccccc3C)nc2s1`, the survival was 72%.

Regarding `COc1cccc(N2CCN(C(=O)c3cnc4c(-c5ccccc5)c(C)nn4c3C)CC2)c1`, the survival was 76%.

Turning to `Cc1ccc(NC(=O)N2CCN(c3cc(-c4noc(C)n4)ccc3C)CC2)c(C)c1`, the survival was 72%.

On to `Cc1cccc(C(=O)Nc2ccc(OCc3cc(=O)n4ccc(C)cc4n3)cc2)c1`, for which the survival is 55%.

With `COc1ccc(CCNc2nc(SCc3cccc(F)c3)nc3ccccc23)cc1OC`, the survival was 80%.

In the case of `CCc1ccc(NC(=O)N2CCN(C(=O)c3nsc4ccccc34)CC2)cc1`, the survival is 76%.

On to `O=C(CCC1N=C2c3ccccc3N=C(SCc3ccccc3F)N2C1=O)NCc1ccc(F)cc1` (stereo not drawn), for which the survival was 73%.

Regarding `CCCCCOc1ccc(Cn2c(=O)oc3ccccc32)cc1`, the survival was 120%.

Regarding `CCOC(=O)c1c(NC(=O)/C=C/c2ccc(OCC)cc2)sc2c1CCC2`, the survival was 139%.

In the case of `CC(C)c1ccc(NC(=O)CN2C(=O)C3(SCC(=O)N3c3ccc(F)cc3)c3ccccc32)cc1` (stereo not drawn), the survival is 58%.

On to `COCCNC(=O)CSc1nc(-c2ccccc2)[nH]c1-c1ccc(OC)cc1`, for which the survival was 74%.

Consider `COc1ccc(N(C)C(=O)c2cc3c(s2)-c2c(C)cccc2OC3)c(OC)c1`, for which the survival was 12% (active).

As to `COC(=O)c1ccc(-n2nnc(-c3nsc(NC(=O)c4ccc(Cl)cc4)n3)c2C)cc1`, the survival was 79%.

For the compound `O=C(NCCc1nc2ccccc2n1CCCOc1ccc(Cl)cc1)C1CCCCC1`, the survival is 10% (active).

In the case of `O=C(Cn1c(-c2cccs2)cc2cc(F)ccc21)N1CCCCC1`, the survival was 72%.

As for `COc1ccc(Nc2cc(C(=O)NCc3ccccc3)c3ccccc3n2)cc1OC`, the survival was 83%.

In the case of `CC(C)(C)OC(=O)N1CCC(c2c(C(=O)N3CCN(c4ccccn4)CC3)cnn2-c2ccccc2Cl)CC1`, the survival was 53%.

On to `CCCNC(=O)Cn1nc(-c2ccc(OC)cc2)c2cnc3ccc(F)cc3c21`, for which the survival is 73%.

For `CC(C)c1ccc(C2c3c(-c4ccccc4O)n[nH]c3C(=O)N2CCc2ccccc2)cc1` (stereo not drawn), the survival is 64%.

As to `CCN(Cc1ccccc1)C(c1cccnc1)c1nnnn1Cc1ccccc1` (stereo not drawn), the survival is 106%.

On to `COC(=O)C1CCCc2c1[nH]c1ccc(Cl)cc21` (stereo not drawn), for which the survival is 142%.

For the compound `COCCn1c(C)cc(O)c(C(c2ccccc2)N2CCN(C)CC2)c1=O` (stereo not drawn), the survival is 87%.

Take `CCOc1ccc(C(=O)Nc2cccc(C(=O)OCc3cc(=O)n4cc(C)sc4n3)c2)cc1`: the survival was 81%.

Consider `Cc1ccc(Cl)cc1N1CCN(C(=O)c2ccc3nc(N4CCC(C)CC4)sc3c2)CC1`, for which the survival was 16%.

In the case of `CCOc1ccc(-c2nnc(SCC(=O)c3ccc(Br)cc3)n2-c2ccccc2)cc1`, the survival is 92%.

`CCCCCSc1nnc(-c2ccc(Br)cc2)o1`: the survival was -1% (active).

As for `CCCCOc1ccc(C(=O)N(Cc2nc(-c3ccc(Cl)cc3)no2)C(C)C)cc1`, the survival is 85%.

With `CCNc1c(NC(=O)c2ccccc2OCC)c(=O)oc2ccccc12`, the survival is 90%.

With `Cc1cccn2c(=O)c(/C=C(\C#N)c3nc4ccccc4s3)c(Oc3ccc(Br)cc3)nc12`, the survival is 129%.

For `CCCN(CCC)CCNC(=O)c1cc2c(-c3ccccc3F)nn(C)c2s1`, the survival is 97%.

`c1ccc(CNc2nc3ccccc3c3nc(-c4ccccc4)nn23)cc1`: the survival is 67%.

Take `Cc1ccc(C)c(NC(=O)CCn2nc(C)c3c(C)n(-c4ccccc4)nc3c2=O)c1`: the survival was 10% (active).
